Assay outcomes as filed in PubChem.
This is a sample that favours compounds with a hit; in the whole collection about 1.2% have one here.
RGS4-Gao reg – modulates binding of RGS4 to human Galphao. P09471. Multiplexed bead flow cytometry; actives lie on both sides. binding response (% of control), % at 10 µM. 220,000 tested, 0.33% active; in the data active means binding response below about 49% or above about 150%; inactive means in between;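 further: fluorescent Galphao activated with aluminum fluoride binding bead-coupled RGS4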
Target sequence (P09471 whole entry, looked up): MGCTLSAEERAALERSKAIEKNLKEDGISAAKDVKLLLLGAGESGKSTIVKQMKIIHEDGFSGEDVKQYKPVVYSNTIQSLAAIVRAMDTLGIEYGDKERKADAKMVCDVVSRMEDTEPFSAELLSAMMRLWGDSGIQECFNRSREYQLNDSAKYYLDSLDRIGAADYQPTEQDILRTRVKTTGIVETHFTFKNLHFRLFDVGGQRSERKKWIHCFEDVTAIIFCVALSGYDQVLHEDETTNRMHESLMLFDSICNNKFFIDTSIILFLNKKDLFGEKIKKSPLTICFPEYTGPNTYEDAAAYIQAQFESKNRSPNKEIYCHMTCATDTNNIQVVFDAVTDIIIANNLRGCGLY
RGS8-Gao – human RGS8-Galphao interaction regulation. multiplexed bead flow cytometry, RGS8-Galphao binding; actives lie on both sides. response (percent of control binding), % at 10 µM. 220,000 tested, 0.34% active. AID 1423; in the data active means response below about 60% or above about 140%; inactive means in between;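 further: Galphao activated as the GDP aluminium fluoride complex binding bead-coupled RGS8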
RGS16-Gao HTS – regulators of human RGS16-Galphao interaction; 220,000 tested, 0.38% active; AID 1441; binding response (% of control), % at 10 µM; bead-based flow cytometry RGS16-Galphao binding, fluorescence; actives lie on both sides; O15492+P09471;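 further: Galphao activated by GDP with aluminum fluoride before binding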
Target sequence (O15492 whole entry, looked up): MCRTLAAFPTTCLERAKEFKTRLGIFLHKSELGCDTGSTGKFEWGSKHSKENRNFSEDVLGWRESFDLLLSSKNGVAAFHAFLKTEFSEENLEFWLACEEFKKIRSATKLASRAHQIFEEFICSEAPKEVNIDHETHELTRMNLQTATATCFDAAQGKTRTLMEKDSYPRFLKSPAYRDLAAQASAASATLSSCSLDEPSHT
Target sequence (P09471 whole entry, looked up): as the sequence (P09471 whole entry, looked up) above
RGS7-Gao – human RGS7-Galphao interaction regulation | P09471 | 220,000 tested, 0.35% active | binding response (% of control), % at 10 µM | Multiplexed bead flow cytometry, RGS7-Galphao binding; actives lie on both sides; in the data active means binding response below about 49% or above about 150%; inconclusive means no clear call, values can overlap the other calls; inactive means in between;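 further: fluorescent Galphao held in activated GDP-AlF4 state binding bead-coupled RGS7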
Avidin bead fluor – compound fluoresces at 488/530 nm on avidin beads | 220,000 tested, 0.38% active | fluorescence (KMESF) at 10 µM | compound fluorescence 488/530 nm, flow cytometry; stronger effect = higher value | AID 1775; in the data active means fluorescence above about 47
GSH bead fluor – GSH bead compound fluorescence profile; GSH beads flow cytometry, compound fluorescence 488/530 nm; stronger effect = higher value; fluorescence (KMESF) at 10 µM; 190,000 tested, 0.25% active; AID 1776; in the data active means fluorescence above about 89;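 further: glutathione beads carrying GST-tagged Bcl family fusion proteins plus one bare bead set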
RGS4-Gao HTS – RGS4-Galphao interaction regulator (human). 1,600 tested, 99% active. RGS4–Galpha-o binding response, % at 10 µM. shares compounds with RGS16-Gao HTS. multiplexed bead flow cytometry, RGS–Galpha-o binding;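 further: fluorescently labeled Galpha-o bound to GDP with aluminium fluoride binding biotinylated RGS beads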
Biotin-avidin – interferes with biotinylated probe binding to avidin beads. shares compounds with RGS16-Gao HTS. streptavidin beads, fluorescein-biotin binding, flow cytometry. inhibition, % at 10 µM. 1,700 tested, under 10 active. AID 1783;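 active means inhibition above 50%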;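 further: median green fluorescence of gated singlet beads compared with DMSO control wells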
RGS8-Gao single – confirmation of regulators of human RGS8-Galphao interaction; shares compounds with RGS16-Gao HTS; bead-based flow cytometry RGS8-Galphao binding, fluorescence; actives lie on both sides; binding response (% of control), % at 10 µM; 1,700 tested, 3% active; AID 1836; in the data active means binding response below about 72% or above about 130%; inactive means in between;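 further: Galphao activated as GDP AlF4 complex before binding bead RGS8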
RGS7-Gao single – RGS7-Galphao interaction regulation, single point confirmation | response (percent of control binding), % at 10 µM | shares compounds with RGS16-Gao HTS | 1,700 tested, 7.8% active | AID 1837 | bead-based flow cytometry RGS7-Galphao binding; actives lie on both sides; in the data active means response below about 75% or above about 130%; inactive means in between;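 further: fluorescent Galphao activated with GDP and aluminum fluoride binding bead-coupled RGS7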
RGS16-Gao single – confirmation of regulators of human RGS16-Galphao interaction; shares compounds with RGS16-Gao HTS; response (% of control binding), % at 10 µM; 1,700 tested, 4% active; AID 1838; bead-based flow cytometry, RGS16-Galphao binding; actives lie on both sides; in the data active means response below about 74% or above about 130%; inactive means in between;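 further: Galphao activated as the GDP aluminium fluoride complex binding bead-coupled RGS16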
RGS4-Gao confirm – RGS4-Galphao interaction regulation, single point confirmation; shares compounds with RGS16-Gao HTS; RGS4-Galphao binding, multiplexed bead flow cytometry; actives lie on both sides; binding response (% of control), % at 10 µM; 1,700 tested, 4% active; AID 1840; in the data active means binding response below about 74% or above about 130%; inactive means in between
RGS19-Gao single – RGS19-Galphao interaction regulation, single point confirmation | shares compounds with RGS16-Gao HTS | response (percent of control binding), % at 10 µM | bead-based flow cytometry RGS19-Galphao binding; actives lie on both sides | 1,700 tested, 5% active; in the data active means response below about 50% or above about 160%; inactive means in between
Numbers stand for hits; n = inactive; u = inconclusive; x = not tested or not shown; [ ] = remark or other dose. Unless noted, how the calls were made is not given here.

SMILES	RGS4-Gao reg	RGS8-Gao	RGS16-Gao HTS	RGS7-Gao	Avidin bead fluor	GSH bead fluor	Biotin-avidin	RGS8-Gao single	RGS7-Gao single	RGS16-Gao single	RGS4-Gao confirm	RGS19-Gao single	others
CC(C)CCC(C(=O)O)C(C)CC(=O)Nc1ccn(-c2ccccc2)n1 (centres undefined)	n	n	n	u	n	x	x	x	x	x	x	x
Cc1cc(N)ccc1N1CCCC1	n	54	n	n	n	n	x	x	x	x	x	x	RGS4-Gao HTS=58
COC(=O)c1ccc(CN2CCN(CC=C(C)C)C(CCO)C2)cc1 (centres undefined)	n	n	n	n	n	n	x	x	x	x	x	x
Cc1cc(NC(=O)c2ccc(C)s2)n(-c2nc3ccccc3[nH]2)n1	14.4	12.0	0.3	13.1	n	n	n	n	n	n	n	n
CCOc1ccc(N2CC(C(=O)Nc3c(C)n(C)n(-c4ccccc4)c3=O)CC2=O)cc1 (centres undefined)	n	n	n	n	n	n	x	x	x	x	x	x
CO/N=C\c1cc(C(=O)c2ccc(Cl)cc2Cl)cn1C	n	n	n	u	n	n	x	x	x	x	x	x
CC(C)CCN1CCC(N)=NC1=O	234[activator]	n	191[activator]	217[activator]	n	n	n	n	n	n	n	n
Cc1cc(F)ccc1NCc1cc2c(cc1[N+](=O)[O-])OCO2	n	n	-41	n	n	n	n	n	n	n	n	n	RGS4-Gao HTS=84
CN(C)S(=O)(=O)c1cccc(-n2sc3ccccc3c2=O)c1	n	55	17	u	n	n	x	x	x	x	x	x	RGS4-Gao HTS=93
CCCCc1ccc(NC(=O)C(=O)NCCN2CCN(Cc3ccc([N+](=O)[O-])cc3)CC2)cc1	n	n	n	n	n	n	x	x	x	x	x	x
CC(NCc1ccc(-c2ccccc2)cc1)C(O)c1ccccc1 (centres undefined)	n	n	n	n	n	n	x	x	x	x	x	x
CCOc1ccc(NC(=O)N(CCC(C)C)C2CCN(C(C)=O)CC2)cc1	n	153[activator]	n	n	n	n	n	n	n	n	n	n	RGS4-Gao HTS=127
N#CCOC(=O)/C=C/c1ccc2c(c1)OCO2	n	n	n	u	n	n	x	x	x	x	x	x
CC(C)CCNC(=O)NC(=O)COC(=O)c1cc(S(=O)(=O)N2CCOCC2)ccc1N1CCCCC1	24.6	11.6	15.6	12.6	n	n	n	n	n	n	n	n
O=C1C2C3C=CC(C3)C2C(=O)N1CCN1CCN(Cc2ccc([N+](=O)[O-])cc2)CC1 (centres undefined)	n	n	n	n	n	n	x	x	x	x	x	x
O=C(O)c1cc(NCc2ccc(F)cc2)ccc1N1CCOCC1	n	n	n	n	n	n	x	x	x	x	x	x
Cc1c(NC(=O)Nc2ccc3c(c2)OCO3)c(=O)n(-c2ccccc2)n1C	n	n	n	226.6[activator]	149	n	n	n	n	n	n	n	RGS4-Gao HTS=121.8
CCOc1ccc(N2C(=O)CC(Sc3nc(C)cc(C)n3)C2=O)cc1 (centres undefined)	n	n	n	n	n	n	x	x	x	x	x	x
O=C(CCCOc1ccc(Cl)cc1Cl)Nc1ncccn1	n	n	n	u	n	x	x	x	x	x	x	x
CC#CC[N+](C)(C)CCCCCCCCCC	170.3[activator]	n	n	u	47	x	n	n	n	n	n	n
CC1Cc2ccccc2N1C(=S)NC(=O)c1ccco1 (centres undefined)	n	n	n	u	n	n	x	x	x	x	x	x
CCN1CCCC1CNCc1cccc(OC)c1OCc1ccc(F)cc1 (centres undefined)	n	n	20	n	n	n	n	n	n	n	n	n	RGS4-Gao HTS=91
CSCCC(N=C(NS(=O)(=O)c1ccccc1)c1ccccc1)C(=O)O (centres undefined)	n	n	n	u	n	x	x	x	x	x	x	x
CC1C(=O)CC(c2ccccc2)NC1c1ccccc1 (centres undefined)	n	n	407[activator]	n	n	n	n	n	n	n	n	n	RGS4-Gao HTS=117
Cc1cc(NC(=O)CCCOc2ccc(Cl)cc2Cl)no1	n	167[activator]	n	n	n	n	x	x	x	x	x	x	RGS4-Gao HTS=142
SMILES	RGS4-Gao reg	RGS8-Gao	RGS16-Gao HTS	RGS7-Gao	Avidin bead fluor	GSH bead fluor	Biotin-avidin	RGS8-Gao single	RGS7-Gao single	RGS16-Gao single	RGS4-Gao confirm	RGS19-Gao single	others
CCOC(=O)N1CCN(C(=O)Cn2nc(-c3ccc(Cl)cc3)ccc2=O)CC1	n	n	n	n	n	n	x	x	x	x	x	x
Cc1nn(C)c(C(=O)N/N=C/c2cccc3ccccc23)c1Cl	27.8	38.2	n	27.9	n	n	n	n	n	n	n	n
COc1ccc(C2=NOC(C(=O)Nc3cccnc3)C2)cc1OC (centres undefined)	n	n	n	u	n	x	x	x	x	x	x	x
COCCOn1c(SCCOC)nc2ccccc2c1=O	n	n	n	u	n	x	x	x	x	x	x	x
CCOC(=O)c1[nH]c(C)c(C(=O)Nc2ccc(F)cc2)c1C	n	n	n	n	n	n	x	x	x	x	x	x
O=C(NCc1ccco1)/C(=C\c1ccco1)NC(=O)c1ccco1	n	n	n	u	n	x	x	x	x	x	x	x
CC(=O)Nc1ncc2c(n1)CC(c1ccco1)CC2=O (centres undefined)	n	n	n	n	n	n	x	x	x	x	x	x
O=C(N=Nc1c(O)[nH]c2ccc(Br)cc12)c1cc(-c2cccc3ccccc23)n[nH]1	n	n	8.3	n	n	n	n	n	n	n	n	n	RGS4-Gao HTS=89.2
CCCN(CCC)c1nc(N(CCC)CCC)[nH]c(=O)n1	16	20	9.2	5.2	n	n	n	n	n	n	n	n
CCn1c(SCC(=O)C(C)(C)C)nnc1-c1ccccn1	n	n	n	n	n	n	x	x	x	x	x	x
CCN1c2cccc3cccc(c23)S1(=O)=O	155[activator]	n	n	155[activator]	n	n	n	n	n	n	n	n
